From PubChem BioAssay
An excerpt weighted towards active compounds, which were near 0.84% of everything screened.
SRC1 TRFRET art – counter-screen for PPARgamma SRC-1 recruitment agonists: TR-FRET artefact | hit rate 0.34% among 99,000 | TR-FRET detection artefact counter-screen, emission ratio; stronger effect = higher value | TR-FRET ratio at 8 µM; in the data active means TR-FRET ratio above about 2300
PPARg SRC1 recr – promotes SRC-1 coactivator recruitment by human PPARgamma; P37231; PPARgamma-SRC-1 coactivator recruitment biochemical assay; activation, % at 8 µM; hit rate 0.41% among 200,000; in the data active means activation above about 19%
PPARg SRC3 recr – promotes SRC-3 coactivator recruitment by human PPARgamma; P37231; biochemical PPARgamma/SRC-3 coactivator recruitment assay; activation, % at 8 µM; hit rate 0.26% among 200,000; AID 731; in the data active means activation above about 23%
PPARg SRC-2 ag – agonists of SRC-2 recruitment by human PPARgamma. P37231. PPARgamma LBD-SRC-2 recruitment, biochemical. activation, % at 8 µM. hit rate 0.34% among 200,000. AID 1032; in the data active means activation above about 22%
SRC3 TRFRET art – counter-screen for PPARgamma SRC-3 recruitment agonists: TR-FRET artefact; PPARgamma/SRC-3 format; stronger effect = higher value; TR-FRET ratio at 8 µM; hit rate 0.39% among 99,000
SRC2 TRFRET art – TR-FRET artefact, counter-screen to PPARgamma/SRC-2 agonist assay; stronger effect = higher value; TR-FRET ratio at 8 µM; hit rate 0.4% among 200,000; AID 1049
PPARg SRC2 ag – human PPARgamma SRC-2 recruitment agonism, confirmation. shares compounds with PPARg SRC3 recr. biochemical SRC-2 recruitment by PPARgamma. activation, % at 8 µM. hit rate 52% among 790. AID 1297; in the data active means activation above about 22%
PPARg SRC1 ag – confirmation of agonists of SRC-1 recruitment by human PPARgamma | activation, % at 8 µM | PPARgamma–SRC-1 coactivator recruitment biochemical assay | hit rate 43% among 790 | shares compounds with PPARg SRC3 recr; in the data active means activation above about 20%
PPARg SRC3 ag – confirmation of agonists of SRC-3 recruitment by human PPARgamma | biochemical PPARgamma-SRC-3 coactivator recruitment, agonist mode | shares compounds with PPARg SRC3 recr | hit rate 29% among 790 | activation, % at 8 µM; in the data active means activation above about 24%
Target sequence (P37231 whole entry, looked up): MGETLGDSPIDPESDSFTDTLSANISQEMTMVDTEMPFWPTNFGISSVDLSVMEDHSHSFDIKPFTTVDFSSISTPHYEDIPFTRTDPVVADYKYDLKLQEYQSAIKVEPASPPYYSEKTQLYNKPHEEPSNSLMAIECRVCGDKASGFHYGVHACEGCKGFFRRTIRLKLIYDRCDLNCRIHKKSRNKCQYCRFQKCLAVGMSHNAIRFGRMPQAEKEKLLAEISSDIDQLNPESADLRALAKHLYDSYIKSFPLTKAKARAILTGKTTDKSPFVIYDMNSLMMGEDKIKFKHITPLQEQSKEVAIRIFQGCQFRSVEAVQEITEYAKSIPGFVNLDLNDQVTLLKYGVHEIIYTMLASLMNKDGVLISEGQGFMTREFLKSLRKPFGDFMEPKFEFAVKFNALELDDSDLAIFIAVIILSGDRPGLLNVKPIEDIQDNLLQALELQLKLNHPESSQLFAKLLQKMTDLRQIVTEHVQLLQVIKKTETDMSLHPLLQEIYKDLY
Target sequence (Q9Y6Q9 whole entry, looked up): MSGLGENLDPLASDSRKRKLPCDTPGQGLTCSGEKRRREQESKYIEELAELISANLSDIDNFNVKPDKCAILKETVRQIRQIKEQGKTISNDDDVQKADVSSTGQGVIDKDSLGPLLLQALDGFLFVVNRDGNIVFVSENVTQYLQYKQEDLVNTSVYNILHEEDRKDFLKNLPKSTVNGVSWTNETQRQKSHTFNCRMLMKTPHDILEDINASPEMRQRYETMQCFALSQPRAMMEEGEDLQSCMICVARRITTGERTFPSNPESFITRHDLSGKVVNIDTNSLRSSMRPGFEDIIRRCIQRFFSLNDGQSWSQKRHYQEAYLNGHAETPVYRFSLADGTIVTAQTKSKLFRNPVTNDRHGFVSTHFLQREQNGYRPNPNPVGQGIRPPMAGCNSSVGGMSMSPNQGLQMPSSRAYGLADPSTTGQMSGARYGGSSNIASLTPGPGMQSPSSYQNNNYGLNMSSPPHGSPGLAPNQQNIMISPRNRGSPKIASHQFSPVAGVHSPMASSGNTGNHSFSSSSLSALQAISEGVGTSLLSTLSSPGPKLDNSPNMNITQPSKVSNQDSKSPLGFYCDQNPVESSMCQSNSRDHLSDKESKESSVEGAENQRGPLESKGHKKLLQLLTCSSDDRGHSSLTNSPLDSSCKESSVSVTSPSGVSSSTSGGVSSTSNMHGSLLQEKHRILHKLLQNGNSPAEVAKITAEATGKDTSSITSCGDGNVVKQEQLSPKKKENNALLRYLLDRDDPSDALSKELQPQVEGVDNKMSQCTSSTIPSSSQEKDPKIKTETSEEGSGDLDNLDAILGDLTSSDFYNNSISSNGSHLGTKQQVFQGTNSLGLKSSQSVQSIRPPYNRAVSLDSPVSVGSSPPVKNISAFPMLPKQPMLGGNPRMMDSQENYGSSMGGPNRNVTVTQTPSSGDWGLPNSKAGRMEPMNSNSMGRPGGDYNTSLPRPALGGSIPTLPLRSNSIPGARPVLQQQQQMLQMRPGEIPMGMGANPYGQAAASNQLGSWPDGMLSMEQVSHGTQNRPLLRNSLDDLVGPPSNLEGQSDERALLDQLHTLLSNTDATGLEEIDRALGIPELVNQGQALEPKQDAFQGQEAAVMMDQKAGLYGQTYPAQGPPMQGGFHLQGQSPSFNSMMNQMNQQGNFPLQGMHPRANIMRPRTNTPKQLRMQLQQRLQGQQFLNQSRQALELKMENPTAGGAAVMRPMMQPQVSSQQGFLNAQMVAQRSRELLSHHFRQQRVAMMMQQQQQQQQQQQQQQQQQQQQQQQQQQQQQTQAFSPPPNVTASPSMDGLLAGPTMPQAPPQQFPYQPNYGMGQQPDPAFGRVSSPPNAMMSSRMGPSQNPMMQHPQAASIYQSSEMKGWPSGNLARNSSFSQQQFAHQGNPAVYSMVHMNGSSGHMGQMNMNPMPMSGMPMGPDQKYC
A number is an active result; 0 = inactive; - = no result given. Unless noted, no stated cut-off is given here; in the data, active means TR-FRET ratio above about 2000; inactive means the rest.

SMILES | SRC1 TRFRET art | PPARg SRC1 recr | PPARg SRC3 recr | PPARg SRC-2 ag | SRC3 TRFRET art | SRC2 TRFRET art | PPARg SRC2 ag | PPARg SRC1 ag | PPARg SRC3 ag
CC(C(=O)NCCc1ccc(F)cc1)N1CCN(Cc2ccccc2)CC1 (stereo not given) | 0 | 0 | 0 | 0 | 0 | 0 | - | - | -
CN1/C(=C\C(=O)COC(=O)CNC(=O)c2ccccc2F)C(C)(C)c2ccccc21 | 0 | 0 | 0 | 0 | 0 | 0 | - | - | -
Cc1ccccc1Nc1nc(-c2ccccc2)c(C(=O)Nc2cccnc2)s1 | 2835 | 24 | 0 | 26 | 2456 | 1978 | 44 | 36 | 26
CCc1nc2ccccc2c(NC(=O)CN2CC(C)CC(C)C2)c1C (stereo not given) | 0 | 0 | 0 | 0 | 0 | 0 | - | - | -
COc1ccc2cc(C#N)c(SCC(=O)NNC(=O)Cc3ccccc3)nc2c1 | - | 32 | 0 | 49 | - | 2781 | 54 | 42 | 37
C=CCn1c(-c2csc(-c3ccc(Cl)cc3)n2)n[nH]c1=S | - | 0 | 0 | 0 | - | 0 | - | - | -
CCOCCCn1c(SCC(=O)NCc2ccc3c(c2)OCO3)nc2ccccc2c1=O | 0 | 0 | 0 | 0 | 0 | 0 | - | - | -
CN1CCc2c(sc3c2C(=O)NC(c2cccs2)N3)C1 (stereo not given) | - | 0 | 0 | 0 | - | 0 | - | - | -
O=C(O)C1=C[C@H](c2csc3ccccc23)C[C@H](OCc2ccc(CO)cc2)O1 | 0 | 24 | 0 | 0 | 0 | 0 | 0 | 0 | 0
CCCCN(CC)C(=O)CSc1cc(=O)n(C)c2ccccc12 | - | 54.9 | 73.8 | 50.9 | - | 2446 | 31.6 | 19.8 | 0
COc1ccc(O)c(C(=O)c2cc(C#N)c(=O)n(Cc3ccccc3)c2)c1 | 0 | 0 | 0 | 0 | 0 | 0 | - | - | -
CCOC(=O)c1sc(C)c2c1NC1(CCCCC1)NC2=O | - | 0 | 0 | 0 | - | 0 | - | - | -
c1ccc(Sc2ncnc3c2oc2ccccc23)nc1 | - | 0 | 0 | 0 | - | 0 | - | - | -
CSc1nc(Sc2ccccc2Cl)c2ccccc2n1 | - | 26 | 48 | 54 | - | 2566 | 34 | 22 | 24
COc1ccc(CCN2C(=O)NC(NS(=O)(=O)c3ccc(N)cc3)(C(F)(F)F)C2=O)cc1OC (stereo not given) | 0 | 0 | 0 | 0 | 0 | 0 | - | - | -
CCOc1cc(C2C(C#N)=C(N)SC(N)=C2C#N)ccc1OCCN1CCOCC1 | - | 30 | 46 | 36 | - | 2438 | 0 | 0 | 0
CCOC(=O)CSc1cc(=O)n(C)c2cc(Cl)ccc12 | - | 76.8 | 97.4 | 67.9 | - | 3535 | 43.3 | 26.0 | 28.5
Cc1cc(SCC(=O)NCCC2=CCCCC2)nc2ccccc12 | 0 | 0 | 0 | 0 | 0 | 0 | - | - | -
Cc1ccc(NC(=O)C2CCCN2C(=O)NC2CCCCC2)cc1 (stereo not given) | 0 | 0 | 0 | 0 | 0 | 0 | - | - | -
COc1ccc(-n2ncc3c(NC(C)C)ncnc32)cc1 | - | 18.9 | 0 | 0 | - | 0 | 0 | 0 | 0
CC(=O)N1N=C(c2ccc(Br)cc2)CC1c1cn(C)c2ccccc12 (stereo not given) | 2488 | 24 | 0 | 28 | 2275 | 2079 | 36 | 34 | 0
CCOC(=O)CSc1cc(=O)n(CC)c2ccccc12 | - | 27.6 | 32.2 | 35.9 | - | 2136 | 27.4 | 0 | 0
CCc1cccc(CC)c1NC(=S)NCc1nc2ccccc2[nH]1 | 0 | 0 | 0 | 0 | 0 | 0 | - | - | -
Cc1c(Cl)c(-c2n[nH]c(=S)n2-c2ccccc2)nn1C | 0 | 0 | 0 | 24 | 2138 | 2128 | 25 | 0 | 0
COc1ccccc1NC(=O)c1ccc(CSc2ncccn2)cc1 | 0 | 0 | 0 | 0 | 0 | 0 | - | - | -
Cc1onc(-c2c(F)cccc2Cl)c1C(=O)N1CCOC12CCCCC2 | 0 | 0 | 0 | 0 | 0 | 0 | - | - | -
CC(=O)c1nc(N2C(=O)CC(Cc3cccc(C)c3)C2=O)sc1C (stereo not given) | - | 20 | 0 | 0 | - | 0 | 0 | 0 | 0
O=C(CSc1nc2ccccc2c(=O)n1-c1ccc(F)c(Cl)c1)Nc1cccc(S(=O)(=O)N2CCOCC2)c1 | 0 | 0 | 0 | 0 | 0 | 0 | - | - | -
COc1cc(C(C)=O)ccc1OC(=O)c1cc2cccc(OC)c2oc1=O | 0 | 0 | 0 | 0 | 0 | 0 | - | - | -
CCOC(=O)C1=C(C)OC(N)=C(C#N)C1c1cc2cc(C)ccc2nc1N1CCCCC1 (stereo not given) | - | 38 | 62 | 40 | - | 2305 | 62 | 44 | 42
